Screens: PubChem BioAssay, National Center for Advancing Translational Sciences (NCATS)
Pf Dd2 inh: inhibitors of Plasmodium falciparum Dd2 growth | P. falciparum Dd2 growth, SYBR Green, 72 h | Potency, µM (series often up to 28.9 µM), hits mostly inhibitors | actives 4.3% (n = 120,000) | AID 1347417; active = well fitted inhibition curve with a large enough effect; also: nearly all actives have a fitted effect of over 65% in size
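Infected erythrocytes (Dd2, 0.3% parasitemia, 2.5% hematocrit final) are added to compound in RPMI-1640/Albumax II medium, grown 72 h at 37C in low oxygen, then lysed with saponin/Triton-X containing SYBR Green and read by fluorescence.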
Of the large screens only hits and unclear results are named; the others gave an inactive call. The sample as a whole holds a higher share of hits than the screen did.

c1cncc(-c2nc(CC3CCCNC3)no2)c1 (stereo not given)	none
Cc1ccccc1-c1cc(-c2cn[nH]c2)c2cncn2c1	none
Cc1nc2c(c(-c3ccc(O)cc3)n1)CN(Cc1ccc(C(F)(F)F)cc1)CCC2	Pf Dd2 inh 0.89µM
N#Cc1ccc(CN2CCCOCCNC(=O)CC2)cc1	none
COc1ccc(NC(=O)Cn2cc(S(=O)(=O)c3ccc(C)cc3)c(=O)c3ccccc32)cc1OC	none
Fc1ccc(-c2ccc3ncc(Nc4ccnc(N5CCOCC5)c4)n3n2)cc1	Pf Dd2 inh 0.56µM
Cc1cn(C)c(CC(=O)N2CCN(c3cccc(Cl)c3)CC2)c1C(=O)O	none
COc1ccc(Nc2cc(C(=O)NC3CCC(C)CC3)c3ccccc3n2)cc1OC (stereo not given)	none
O=C1NCCN1C1CCN(Cc2ccccc2)CC1	none
CCOC(=O)c1cccc(Nc2nc(-c3ccccc3)no2)c1	none
CC(=O)N1CCOc2cc(S(=O)(=O)Nc3cc(C(F)(F)F)ccc3Cl)c(C)cc21	none
COc1cccc(-c2nc(-c3nnn4c3COC(c3ccc(C)cc3)C4)no2)c1OC (stereo not given)	none
CC(C)C[C@@H]1N[C@H](C(=O)NCCN(C)C)Cc2cn(Cc3ccccn3)c3cccc1c23	none
COC(=O)c1c(-c2ccc(Cl)cc2)noc1N1CCN(c2cccc(C)c2C)CC1	Pf Dd2 inh 4.5µM
COc1cc(NC(=O)N[C@H]2CO[C@H]3[C@@H]2OC[C@@H]3Nc2nccc(-c3ccc(N(C)C)cc3)n2)cc(OC)c1	Pf Dd2 inh 13µM
O=[S+]1([O-])NCC2(CCN(Cc3ccc(OC(F)(F)F)cc3)CC2)Nc2ccccc21	none
COCCN1CCNc2nc(COc3ccccc3OC(F)(F)F)n(Cc3ccccc3)c2C1=O	none
C[C@@H](NC(=O)C1=C[C@@H](NC(=O)CC(C)(C)C)[C@@H](O)[C@H](O)C1)C(N)=O	none
Cc1cc(Cn2cc3c4c(cccc42)[C@H](CC(C)C)N[C@H](C(=O)NCc2nccs2)C3)no1	none
CC(=O)N1CCc2nn(CC(=O)N3CCN(c4ccccc4F)CC3)c(=O)cc2C1	none
COC(=O)[C@@H]1Cc2ncn(Cc3ccc(OC)cc3)c2CN1C(=O)c1ccc(C#N)cc1	none
CCn1ccc(C(=O)N2C[C@@H](Oc3cccnc3)C[C@@H]2C(=O)NCCOC)n1	none
O=C1N(CCc2ccccc2)CCOC12CCN(Cc1ccc(F)c(Cl)c1)CC2	none
CCc1ccc(CN2CC(C(=O)NCc3ccncc3)C3(CCOCC3)C2)cc1 (stereo not given)	none
C1CC(c2noc(C34CC5CC(CC(C5)C3)C4)n2)CO1 (stereo not given)	none
CC(=O)NC1(C)CCN(Cc2cnc(-c3ccccc3OCc3ccccc3)s2)CC1	Pf Dd2 inh 11µM
O=C(CCc1nc2ccccc2s1)N1CCC(c2noc(-c3ccccc3)n2)C1 (stereo not given)	none
CC(C)NC[C@H]1O[C@H](Cc2cc(CN(C)Cc3ccccc3)on2)CC[C@@H]1O	Pf Dd2 inh 11.2µM
Cc1cn2nc(C(=O)N3CCC(NC(=O)c4ccc(Cl)cc4)CC3)cc2c(=O)[nH]1	none
COc1cc(CNCCCO)ccc1OCC(O)CN1CCSCC1 (stereo not given)	none
CCNC(=O)[C@@H]1C[C@@H](O)CN1C1CCN(C(=O)c2cccc(OC)c2)CC1	none
CC(=O)Nc1ccc(CNC[C@H]2COCc3nc4cc(C)ccc4n32)cc1	none
O=C(O)C1CC2(CCN(Cc3cc4ccccc4o3)CC2)CN1C(=O)C1CC1 (stereo not given)	none
CCCNC(=O)C(NC(=O)c1cccc(OC)c1)C1CCN(C(=O)COC)CC1 (stereo not given)	none
CNC(=O)[C@@H]1CN(C(=O)c2ncoc2-c2cccc(C)c2)C[C@H]1CO	none
CSc1ncccc1C(=O)N[C@@H]1CCOC[C@H]1Oc1ccc(C#N)cc1	none
COc1cccc(CC(=O)NC2CCN(c3ccc(C)cc3)C2=O)c1 (stereo not given)	none
COC(=O)C1CCCN1C(=O)c1c(C)oc2c1CN(Cc1ccc(C)cc1)CC2 (stereo not given)	none
COc1ccc(-c2oc3ncn4nc(-c5cccc(C)c5)nc4c3c2-c2ccc(OC)cc2)cc1	none
CCN(C)c1ccnc(N2CC[C@@H]3C[C@H](N4CCOCC4)CC[C@@]3(COC)C2)n1	Pf Dd2 inh 8.9µM
Cc1nnnn1-c1cccc(C(=O)Nc2ccc3c(c2)C(=O)N2CCC[C@H]2C(=O)N3)c1	none
CCCCN1CCc2nc(N3CCN(C)CC3)ncc2C1	none
COc1nccc(N2CCC(CC(=O)N3CCCN(c4ncccn4)CC3)CC2)n1	none
Cc1ccc(-c2cccc(C=O)c2)cc1Cl	none
CCCCN(CCCNC(=O)c1cc(Nc2ccc(OC)c(OC)c2)nc2ccccc12)Cc1ccccc1	Pf Dd2 inh 2.2µM
CC(=O)N1CCN(C(=O)C[C@@H]2CCNC[C@@H]2Cc2cc(-c3ccccc3)on2)CC1	none
CCCN1CC(Oc2ccc(-c3noc(-c4cccnc4)n3)cc2)C1	none
CCn1nccc1C(=O)N1CCC(N2C(=O)C(OCC3CC3)C23CCOCC3)CC1 (stereo not given)	none
O=C(Nc1cccc(Br)c1)N1CCC2(CC1)SCC(=O)N2Cc1ccco1	none
Cc1ccc(S(N)(=O)=O)cc1C(=O)N[C@H]1[C@H]2CCO[C@H]2[C@@H]1N1CCCC1	none
CCN1c2cc(C(=O)NCc3ccc(C(C)C)cc3)ccc2C(=O)N2CCCCCC21 (stereo not given)	Pf Dd2 inh 11µM
CCn1cc(S(=O)(=O)N2CC[C@H](c3nc(C)no3)[C@H](NC(=O)C3CC3)C2)cn1	none
CCn1cc(CN2CC(Oc3ccc(-c4noc(-c5ccncc5)n4)cc3)C2)cn1	Pf Dd2 inh 1.8µM
